Experimental data from PubChem BioAssay AID652104 (National Center for Advancing Translational Sciences (NCATS), 2013).
Out of some 410,000 compounds screened, about 7,200 (1.8%) were called active. About 7% were inconclusive and are not listed. Calls follow the shape of the dose curve; as a rule, active = well fitted activation curve with a large enough effect; inconclusive = small, poorly fitted or top-dose-only effect, or another doubt; inactive = no such curve, though single readings can be large or run the other way. Many of the other results were omitted from the sample, so actives are more common in it than they were.

Assay: qHTS of TDP-43 Inhibitors; also: nearly all actives have a fitted effect of over 50% in size; as to Growth rescue (activation): % of control where 0% means no effect
Conditions: TDP-43 expressing yeast growth rescue, BacTiter-Glo, 24 h; series mostly up to 46.1 µM
Outline: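 Luminescence from BacTiter-Glo reports growth of TDP-43-expressing yeast after 24 hr at 30 deg C with compound. Cells were raffinose-pregrown to mid-log, then seeded in galactose medium at OD600=0.02.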
Potency is read from the fitted curve at half-maximal effect.

Potency, active:
CC1(C)Cc2ccccc2/C(=C/C(=O)c2ccccc2)N1 12.6 µM
Cc1cc(-c2n[nH]c(=S)n2/N=C/C(Br)=C/c2ccccc2)n[nH]1 35.5 µM
Clc1ccc(C2=CSC3=Nc4cccc5cccc(c45)N23)cc1 17.8 µM
Brc1ccc2c(c1)NC(c1cccnc1)=NC(c1ccccc1)=N2 35.5 µM
COc1ccc(C)cc1Nc1n[n+](-c2ccccc2)c(-c2cccc(Cl)c2Cl)s1 35.5 µM

Potency, inactive:
COc1ccc(C2=NS(=O)(=O)N(C)C(C(=O)N(C)Cc3ccccc3)=C2)cc1
COc1ccccc1Nc1c2c(nc3ccc(NC(=O)/C=C/c4cc(OC)c(OC)c(OC)c4)cc13)CCCC2
CCOc1ccc(NC(=O)c2ccc(CSc3nnnn3C)cc2)cc1
Cn1cc(S(=O)(=O)Nc2ccc(Cl)cc2Cl)c(=O)n(C)c1=O
CC1CCN(c2nc3ccc(C(=O)N4CCN(c5ccccc5)CC4)cc3s2)CC1
Cc1ccc(Cl)cc1N(C)C(=O)Cn1nc(Cc2cccnc2)c2ccccc2c1=O
O=C(O)Cn1c(Cc2ccccc2)nc2ccccc21
N#Cc1ccccc1Cn1cnc2nc3c(cc2c1=O)CCCC3
COc1ccc(CNC(=O)CSCc2nc(-c3ccccc3F)oc2C)cc1
CC(C)OCCCn1c(SCC(=O)c2ccccc2)nc2c(sc3ccccc32)c1=O
C/C(=N\NC(=O)Cc1ccccc1[N+](=O)[O-])c1cccnc1
CC(C)CNc1ncnc2c1nnn2C
Cc1ccc(-n2ncc3c(Nc4cccc(C(=O)O)c4)ncnc32)cc1
CCc1ccc(S(=O)(=O)c2nnn3c2nc(NCc2ccccc2OC)c2cc(Cl)ccc23)cc1
CC(Sc1oc(-c2ccco2)nc1S(=O)(=O)c1ccc(Br)cc1)c1ccccc1 (stereo unspecified)
COc1ccc(-c2cn3nc(N4CCCC(C(=O)NCCCOC(C)C)C4)sc3n2)cc1 (stereo unspecified)
O=C(Oc1ccccc1)Oc1ccc2c(c1)oc(=O)c1ccccc12
CCn1c(=O)c(=O)n(CC)c2cc(N3CCCCC3)c(NC(=O)c3cccc(F)c3)cc21
Cc1ccc(-c2c3c(=O)n(C)c(=O)n(C)c3cn2-n2cnnc2)cc1

Growth rescue (activation), inactive:
Cc1ccc(CNC(=O)CCC(=O)N2Cc3ccccc3Oc3ncccc32)cc1 14.9% [at 9.22 µM]
COc1ccc(NC(=O)C(c2ccccc2)N2Cc3ccccc3C2=O)cc1 (stereo unspecified) 0% [at 9.22 µM]
